# Assay results as given in PubChem BioAssay (NCATS).
# Values without a mark were called inactive. Records with an inconclusive call do not appear. Activity calls are given as the source filed them. Unless noted, calls come from the whole dose curve; as a rule, active = well fitted curve in the direction sought with a large enough effect; inconclusive = small, poorly fitted or top-dose-only effect, or another doubt; inactive = no such curve, though single readings can be large; an effect the other way counts as inactive or inconclusive.
# How the values were obtained:
# [1] = NCATS anti-infectives library activity on the primary C. elegans qHTS viability assay (AID 1745855; calls by dose curve)
# Method in brief: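 Viability read-out is GFP fluorescence of PE254-GFP-FLuc C. elegans, measured by laser cytometry (488 nm) at day 0, 3 and 7. Ten L1 worms per well were incubated 7 days at 21 °C with compounds and bacterial capsules in S medium.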
# [2] = biological target: Lysosomal acid glucosylceramidase (Homo sapiens) (UniProt P04062); test: Glucocerebrosidase-p2 (AID 348; in the data active = potency below about 10 µM; note: potency is the fitted concentration of half-maximal effect); settings: purified GBA, blue fluorogenic substrate, 40 min
# Method in brief: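 Compounds titrated from 0.6 nM upwards against 0.2 nM enzyme in pH 5.9 citric acid/KH2PO4, taurocholate, tween-20; blue fluorogenic substrate 80 uM, 40 min room temperature, stopped and read Ex 365/Em 440 for AC50.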
# [3] = AP1 Signaling Pathway (AID 357; active = well fitted curve in either direction with a large enough effect, not every such curve was filed as active; note: % is set by controls: 0 for no effect and ±100 for the full control effect); settings: ME-180 AP-1-bla reporter, EGF-induced, beta-lactamase ratio, 5 h; at 7.69 µM (top of the series) unless noted
# Method in brief: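 ME-180 cells with beta-lactamase reporter under AP-1 response element, stimulated with EC50 EGF; compounds tested in titration series, 5 h at 37 °C. CCF4 substrate added 2.5 h at room temperature; 460/530 nm emission ratio gave %activity and AC50.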
# [4] = NFAT Signaling Pathway (AID 444; active = well fitted curve in either direction with a large enough effect, not every such curve was filed as active;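 note: carbachol stimulus at about its EC50 of 1 µM final; % is set by controls: 0 for no effect and ±100 for the full control effect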); settings: Jurkat NFAT-bla M1, carbachol, beta-lactamase ratio, 5 h; at 7.69 µM (top of the series) unless noted
# Method in brief: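 Jurkat cells carrying an NFAT-driven β-lactamase reporter and co-transfected muscarinic M1 receptor were treated with compound plus carbachol (1 uM final, an EC50 level) for 5 h at 37 °C. CCF4 loading followed for 1 h at RT; 460/530 nm ratio gave %activity.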
# [5] = Stat Signaling Pathway (AID 446; active = well fitted curve in either direction with a large enough effect, not every such curve was filed as active;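 note: ME-180 cervical cancer cells given 40 pM IL-6 alongside compound; SIE-controlled beta-lactamase reporter measured as 460/530 nm FRET emission ratio; % is set by controls: 0 for no effect and ±100 for the full control effect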)
# Method in brief: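 Screening format detects activators and inhibitors alike: ME-180 SIE-bla cells stimulated at 40 pM IL-6 for 5 hrs with compound, then dual-emission beta-lactamase read at 405 nm excitation.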
# [6] = biological target: Glucocorticoid receptor (Homo sapiens) (UniProt P04150); test: GR-EFC Redistribution (AID 451; calls by dose curve; note: potency is the fitted concentration of half-maximal effect); settings: CHO-K1 GR-EFC translocation, beta-gal luminescence, 2 h
# Method in brief: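 CHO-K1 cells stably expressing nuclear-localized β-gal enzyme acceptor and GR fused C-terminally to the enzyme donor fragment; ligand-driven nuclear translocation restores β-gal by complementation. Compounds titrated up to 46 uM final, 2 h at 37 °C; luminescence read.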
# [7] = biological target: Mitogen-activated protein kinase 10 (Mus musculus) (UniProt Q61831); test: JNK3 AlphaScreen Assay (AID 530; active = well fitted curve in either direction with a large enough effect, not every such curve was filed as active;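 note: kinase came from lysate of stimulated human HepG2 cells; signal reports phosphorylation of biotinylated GST-cJun 1-79 at Ser73 with 10 µM ATP; % is set by controls: 0 for no effect and ±100 for the full control effect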)
# Method in brief: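 Inhibitors reduce antibody binding to phosphorylated biotin-cJun, lowering AlphaScreen luminescence. Lysates from HepG2 cells pre-activated by IL-1beta plus TNF-alpha supplied JNK3; compounds were titrated.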
# [8] = biological target: Dual specificity protein kinase CLK4 (Homo sapiens) (UniProt Q9HAZ1); test: qHTS Assay for Inhibitors of CDC-like Kinase 4 (Kinase-Glo Assay) (AID 1770); note: nearly all actives have a fitted effect of over 65% in size; note: potency is the fitted concentration of half-maximal effect
# Method in brief: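 Luminescent ATP-depletion read-out (Kinase-Glo) after 4.5 h room-temperature reaction of Clk4 (25 nM final) with RS peptide (100 uM) and ATP (1 uM), pH 7.5 Tris buffer with MgCl2 and DTT.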
# [9] = biological target: Dual specificity protein kinase CLK4 (Homo sapiens) (UniProt Q9HAZ1); test: qHTS Assay for Inhibitors of CDC-like Kinase 4 (ADP-Glo Assay) (AID 1771); note: nearly all actives have a fitted effect of over 70% in size; note: potency is the fitted concentration of half-maximal effect
# Method in brief: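 25 nM Clk4 with 100 uM RS repeat peptide and 1 uM ATP (final) in buffer with 2 mM MgCl2, 0.5 mM EGTA, 2.5 mM DTT, 0.01% Triton X-100; 1 h at room temperature; ADP-Glo luminescence for ADP formed.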
# [10] = biological target: Dual specificity protein kinase CLK4 (Homo sapiens) (UniProt Q9HAZ1); test: qHTS Assay for Inhibitors of CDC-like Kinase 4 (ADP-FP Assay) (AID 1795); note: nearly all actives have a fitted effect of over 60% in size; note: potency is the fitted concentration of half-maximal effect
# Method in brief: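 Kinase activity was measured as ADP production using Transcreener orange tracer (4 nM) and ADP antibody (1 ug/mL) fluorescence polarization, with ADP calculated from a calibration curve. The 1 h reaction contained 6.25 nM Clk4, 1 uM ATP and 100 uM RS peptide at pH 7.5 with Mg2+.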
# [11] = biological target: Cytochrome P450 1A2 (Homo sapiens) (UniProt P05177); test: p450-cyp1a2 (AID 410; calls by dose curve; note: potency is the fitted concentration of half-maximal effect)
# Method in brief: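 20nM CYP1A2 with 100uM Luciferin-ME (at Km) in 100mM KPO4; compound preincubated 10 min, NADPH regeneration added, 60 min at room temperature. Luciferin quantified by luminescence after detection reagent; normalized to 57 uM furafylline.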
# [12] = biological target: Cytochrome P450 2C19 (Homo sapiens) (UniProt P33261); test: qHTS Assay for Inhibitors and Substrates of Cytochrome P450 2C19 (AID 899); note: potency is the fitted concentration of half-maximal effect; nearly all actives have a fitted effect of over 60% in size
# Method in brief: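 In 50mM KPO4, the reaction held 5nM enzyme and KM-level (10uM) Luciferin-H EGE; it ran 60 min at 37C after NADPH regeneration and a 10 min compound preincubation. Luminescence values were scaled to 57uM ketoconazole as complete inhibition.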
# [13] = biological target: Glucocorticoid receptor (Homo sapiens) (UniProt P04150); test: GR-GFP Redistribution (AID 450;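 active = compounds whose dose series gives a full or clear partial fitted curve of increased nuclear translocation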; note: potency is the fitted concentration of half-maximal effect); settings: U2OS GR-GFP nuclear translocation, laser cytometry, 2 h
# [14] = biological target: Cytochrome P450 3A4 (Homo sapiens) (UniProt P08684); test: qHTS Assay for Activators of Cytochrome P450 3A4 (AID 885); note: nearly all actives have a fitted effect of over 65% in size
# Method in brief: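 Steps: enzyme/substrate mix dispensed; compound added, 10 min RT; NADPH regeneration solution added, 60 min RT; luciferin detection buffer stops reaction; 20 min later luminescence measured.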
# [15] = biological target: Cytochrome P450 2D6 (Homo sapiens) (UniProt P10635); test: qHTS Assay for Inhibitors and Substrates of Cytochrome P450 2D6 (AID 891); note: potency is the fitted concentration of half-maximal effect; nearly all actives have a fitted effect of over 60% in size
# Method in brief: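 Human CYP2D6 (5 nM) with 30 uM Luciferin-ME EGE (at Km) in 100 mM KPO4, compound preincubated 10 min, then NADPH regeneration system for 60 min at room temperature. Luciferin read by luminescence; normalized to 1.43 uM quinidine.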
# [16] = biological target: Ubiquitin carboxyl-terminal hydrolase 1 (Homo sapiens) (UniProt O94782); test: Inhibitors of USP1/UAF1: Pilot qHTS (AID 504865); note: nearly all actives have a fitted effect of over 35% in size; note: potency is the fitted concentration of half-maximal effect
# Method in brief: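 Deubiquitinase activity followed as kinetic rhodamine fluorescence release from 150 nM Ub-Rho. 1 nM USP1/UAF1 with compound, after 15 min room-temperature preincubation, in HEPES pH 7.8 buffer containing TCEP, EDTA, BSA and Tween-20.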
# [17] = biological target: 3',5'-cyclic-AMP phosphodiesterase 4B (Homo sapiens) (UniProt Q07343); test: qHTS Assay for Inhibitors of PDE-IV (AID 607; active = well fitted activation curve with a large enough effect in the main read-out, with a control signal flat, not every such curve was filed as active; note: % of control where 0% means no effect)
# Method in brief: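 The readout is membrane depolarisation from a cAMP-sensing CNG channel, detected with a potential dye at ex 535/em 590. Cells were HEK293-derived (endogenous PDE-IV) at 1000 cells/well, titrated up to 22.9 uM final.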
# [18] = qHTS Assay for Identification of Small Molecule Agonists for Hypoxia Response Element Signaling Pathway (AID 914; active = well fitted activation curve with a large enough effect in the signal ratio, with a control signal flat, not every such curve was filed as active; the % refers to the signal ratio; note: potency is the fitted concentration of half-maximal effect; for activation: % of control where 0% means no effect); settings: ME-180 (cervical carcinoma) HRE-bla reporter, beta-lactamase ratio, CoCl2, 17 h; activation: active compounds read high
# Method in brief: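 HRE-bla ME-180 cells, overnight plating in Opti-MEM with 0.5% dialyzed FBS; cpd titration + EC50 CoCl2, 17 h, 37 degrees Celsius; CCF4 2.5 h RT; 460/530 nm ratio; AC50.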
# [19] = biological target: Cytochrome P450 3A4 (Homo sapiens) (UniProt P08684); test: qHTS Assay for Inhibitors and Substrates of Cytochrome P450 3A4 (AID 884); note: potency is the fitted concentration of half-maximal effect; nearly all actives have a fitted effect of over 50% in size
# Method in brief: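 20 nM human CYP3A4 with 25 uM Luciferin-PPXE (at KM) in 200 mM KPO4, preincubated 10 min with compound; NADPH regeneration started a 60 min RT reaction. Luciferin detected by luminescence, normalized to 57 uM ketoconazole as full inhibition.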
# Sequence of Dual specificity protein kinase CLK4 (Homo sapiens) (Q9HAZ1 whole entry, looked up): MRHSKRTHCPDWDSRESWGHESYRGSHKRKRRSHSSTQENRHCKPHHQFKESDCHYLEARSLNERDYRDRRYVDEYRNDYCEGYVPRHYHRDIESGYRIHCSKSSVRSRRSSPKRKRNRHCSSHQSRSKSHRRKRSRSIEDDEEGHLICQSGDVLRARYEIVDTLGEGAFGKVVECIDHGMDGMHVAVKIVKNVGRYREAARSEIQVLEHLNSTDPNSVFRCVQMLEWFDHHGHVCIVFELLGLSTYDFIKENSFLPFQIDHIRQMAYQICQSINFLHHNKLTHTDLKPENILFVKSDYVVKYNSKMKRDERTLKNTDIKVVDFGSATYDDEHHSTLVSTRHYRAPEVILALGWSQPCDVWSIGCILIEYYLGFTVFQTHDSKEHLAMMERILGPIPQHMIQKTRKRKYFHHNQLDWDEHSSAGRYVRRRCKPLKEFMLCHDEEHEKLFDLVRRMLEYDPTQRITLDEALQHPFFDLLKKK
# Sequence of Cytochrome P450 1A2 (Homo sapiens) (P05177 whole entry, looked up): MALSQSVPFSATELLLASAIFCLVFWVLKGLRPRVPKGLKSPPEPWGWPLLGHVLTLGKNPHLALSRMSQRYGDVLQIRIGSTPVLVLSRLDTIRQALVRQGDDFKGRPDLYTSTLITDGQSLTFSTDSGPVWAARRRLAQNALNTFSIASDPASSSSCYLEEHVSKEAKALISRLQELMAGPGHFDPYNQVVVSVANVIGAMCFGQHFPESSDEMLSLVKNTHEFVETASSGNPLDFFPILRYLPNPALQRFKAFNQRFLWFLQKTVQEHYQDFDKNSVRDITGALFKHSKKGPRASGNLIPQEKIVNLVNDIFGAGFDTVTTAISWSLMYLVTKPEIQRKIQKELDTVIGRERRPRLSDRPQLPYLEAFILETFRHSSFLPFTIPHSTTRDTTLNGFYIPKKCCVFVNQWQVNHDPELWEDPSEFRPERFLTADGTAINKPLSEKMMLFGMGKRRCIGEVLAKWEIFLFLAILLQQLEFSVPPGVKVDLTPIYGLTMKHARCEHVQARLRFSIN
# Sequence of Glucocorticoid receptor (Homo sapiens) (P04150 whole entry, looked up, the tested form may be a part): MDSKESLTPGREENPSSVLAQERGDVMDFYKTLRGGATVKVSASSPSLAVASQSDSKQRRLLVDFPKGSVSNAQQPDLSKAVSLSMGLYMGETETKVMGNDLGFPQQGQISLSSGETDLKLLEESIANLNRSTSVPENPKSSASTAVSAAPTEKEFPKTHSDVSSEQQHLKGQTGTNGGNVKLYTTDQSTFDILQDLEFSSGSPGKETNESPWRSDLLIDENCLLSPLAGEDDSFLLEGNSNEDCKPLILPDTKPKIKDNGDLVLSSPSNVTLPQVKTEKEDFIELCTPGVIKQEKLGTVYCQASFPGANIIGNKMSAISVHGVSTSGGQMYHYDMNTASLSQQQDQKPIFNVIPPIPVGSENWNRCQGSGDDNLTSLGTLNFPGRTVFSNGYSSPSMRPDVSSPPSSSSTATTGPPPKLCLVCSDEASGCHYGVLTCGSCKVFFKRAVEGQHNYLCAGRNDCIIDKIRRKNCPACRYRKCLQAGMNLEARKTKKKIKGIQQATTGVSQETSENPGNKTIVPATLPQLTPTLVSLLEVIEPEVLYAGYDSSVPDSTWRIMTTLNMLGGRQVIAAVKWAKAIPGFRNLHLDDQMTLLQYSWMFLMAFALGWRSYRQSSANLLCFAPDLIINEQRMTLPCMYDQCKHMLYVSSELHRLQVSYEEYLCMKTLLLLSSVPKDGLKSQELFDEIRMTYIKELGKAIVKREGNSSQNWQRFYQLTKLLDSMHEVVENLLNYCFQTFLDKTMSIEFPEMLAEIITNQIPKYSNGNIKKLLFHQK
# Sequence of Ubiquitin carboxyl-terminal hydrolase 1 (Homo sapiens) (O94782 whole entry, looked up): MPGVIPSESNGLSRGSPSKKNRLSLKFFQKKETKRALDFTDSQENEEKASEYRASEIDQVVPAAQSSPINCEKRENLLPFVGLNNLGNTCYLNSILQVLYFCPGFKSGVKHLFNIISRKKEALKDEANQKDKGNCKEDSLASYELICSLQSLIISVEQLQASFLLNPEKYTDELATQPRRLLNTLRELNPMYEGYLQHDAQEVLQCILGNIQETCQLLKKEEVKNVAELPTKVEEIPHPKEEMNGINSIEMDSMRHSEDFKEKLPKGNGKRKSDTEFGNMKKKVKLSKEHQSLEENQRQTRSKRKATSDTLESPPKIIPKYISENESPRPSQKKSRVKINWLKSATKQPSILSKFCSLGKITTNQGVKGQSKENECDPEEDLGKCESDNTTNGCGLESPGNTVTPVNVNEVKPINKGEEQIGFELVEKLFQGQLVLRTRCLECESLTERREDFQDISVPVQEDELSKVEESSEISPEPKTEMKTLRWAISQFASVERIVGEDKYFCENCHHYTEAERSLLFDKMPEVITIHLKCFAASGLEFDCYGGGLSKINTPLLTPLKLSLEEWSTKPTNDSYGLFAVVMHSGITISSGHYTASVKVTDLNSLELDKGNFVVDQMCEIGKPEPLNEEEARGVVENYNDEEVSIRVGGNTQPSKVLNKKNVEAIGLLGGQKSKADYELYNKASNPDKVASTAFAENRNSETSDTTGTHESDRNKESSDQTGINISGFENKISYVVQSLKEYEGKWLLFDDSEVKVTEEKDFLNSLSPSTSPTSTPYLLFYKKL
# Sequence of Cytochrome P450 2C19 (Homo sapiens) (P33261 whole entry, looked up): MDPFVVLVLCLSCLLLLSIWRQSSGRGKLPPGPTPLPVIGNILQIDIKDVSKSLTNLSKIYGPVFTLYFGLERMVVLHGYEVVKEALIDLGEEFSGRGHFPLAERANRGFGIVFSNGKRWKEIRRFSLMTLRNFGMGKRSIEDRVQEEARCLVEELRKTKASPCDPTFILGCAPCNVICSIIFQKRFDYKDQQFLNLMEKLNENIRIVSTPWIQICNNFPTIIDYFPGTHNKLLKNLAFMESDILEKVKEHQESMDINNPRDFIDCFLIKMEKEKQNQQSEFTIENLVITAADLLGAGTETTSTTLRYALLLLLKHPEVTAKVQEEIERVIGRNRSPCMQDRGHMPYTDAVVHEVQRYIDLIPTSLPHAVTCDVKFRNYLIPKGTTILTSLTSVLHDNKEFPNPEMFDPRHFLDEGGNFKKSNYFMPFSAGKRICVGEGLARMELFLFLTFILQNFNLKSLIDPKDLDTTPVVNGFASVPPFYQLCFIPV
# Sequence of Cytochrome P450 3A4 (Homo sapiens) (P08684 whole entry, looked up): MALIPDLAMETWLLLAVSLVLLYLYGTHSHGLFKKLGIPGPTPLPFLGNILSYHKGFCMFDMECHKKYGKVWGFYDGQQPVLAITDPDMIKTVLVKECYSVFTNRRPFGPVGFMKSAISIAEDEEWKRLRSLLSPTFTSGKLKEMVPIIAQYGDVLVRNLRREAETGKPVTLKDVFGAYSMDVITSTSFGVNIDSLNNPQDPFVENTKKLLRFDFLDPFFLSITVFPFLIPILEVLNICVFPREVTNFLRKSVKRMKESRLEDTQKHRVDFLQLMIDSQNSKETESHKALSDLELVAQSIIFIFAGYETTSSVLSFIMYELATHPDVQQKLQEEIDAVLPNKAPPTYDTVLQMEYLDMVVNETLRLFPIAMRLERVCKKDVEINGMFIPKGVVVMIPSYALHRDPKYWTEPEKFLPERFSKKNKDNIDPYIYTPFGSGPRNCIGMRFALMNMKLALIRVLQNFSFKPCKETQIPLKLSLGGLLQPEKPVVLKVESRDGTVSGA
# Sequence of 3',5'-cyclic-AMP phosphodiesterase 4B (Homo sapiens) (Q07343 whole entry, looked up): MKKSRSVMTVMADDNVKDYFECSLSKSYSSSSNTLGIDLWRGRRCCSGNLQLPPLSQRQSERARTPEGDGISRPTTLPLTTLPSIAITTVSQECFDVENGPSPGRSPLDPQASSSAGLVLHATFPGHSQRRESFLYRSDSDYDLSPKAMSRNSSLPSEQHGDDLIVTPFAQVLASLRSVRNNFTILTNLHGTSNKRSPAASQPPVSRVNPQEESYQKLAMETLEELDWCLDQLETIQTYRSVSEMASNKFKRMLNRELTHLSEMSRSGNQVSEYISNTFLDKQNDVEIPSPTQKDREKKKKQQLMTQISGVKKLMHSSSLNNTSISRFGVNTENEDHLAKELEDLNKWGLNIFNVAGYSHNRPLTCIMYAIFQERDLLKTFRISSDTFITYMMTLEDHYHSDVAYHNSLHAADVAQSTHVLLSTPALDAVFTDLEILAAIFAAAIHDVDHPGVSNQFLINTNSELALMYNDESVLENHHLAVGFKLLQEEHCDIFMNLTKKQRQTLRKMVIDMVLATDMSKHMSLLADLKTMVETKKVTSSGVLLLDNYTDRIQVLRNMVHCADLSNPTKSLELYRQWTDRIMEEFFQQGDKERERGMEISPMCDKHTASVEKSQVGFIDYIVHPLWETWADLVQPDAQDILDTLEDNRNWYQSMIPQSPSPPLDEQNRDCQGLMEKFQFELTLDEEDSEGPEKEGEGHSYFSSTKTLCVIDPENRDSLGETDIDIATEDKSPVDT
# Sequence of Lysosomal acid glucosylceramidase (Homo sapiens) (P04062 whole entry, looked up): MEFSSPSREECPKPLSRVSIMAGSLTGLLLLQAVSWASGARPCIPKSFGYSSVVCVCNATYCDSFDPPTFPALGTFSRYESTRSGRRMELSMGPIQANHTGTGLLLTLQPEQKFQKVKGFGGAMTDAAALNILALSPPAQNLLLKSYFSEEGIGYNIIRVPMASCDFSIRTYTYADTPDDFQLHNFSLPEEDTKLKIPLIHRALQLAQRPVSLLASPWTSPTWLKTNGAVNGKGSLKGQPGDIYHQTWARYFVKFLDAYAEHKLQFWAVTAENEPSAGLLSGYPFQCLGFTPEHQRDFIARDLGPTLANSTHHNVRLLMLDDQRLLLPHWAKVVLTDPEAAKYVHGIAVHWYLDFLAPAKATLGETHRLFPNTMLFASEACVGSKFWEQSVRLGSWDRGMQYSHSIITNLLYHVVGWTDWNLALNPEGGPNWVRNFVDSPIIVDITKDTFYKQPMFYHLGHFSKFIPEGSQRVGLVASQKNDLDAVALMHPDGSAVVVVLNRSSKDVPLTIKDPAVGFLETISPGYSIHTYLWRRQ
SMILES,Potency [1],Potency [2] [µM],"activity change, negative = inhibition [3] [%]","activity change, negative = inhibition [4] [%]",outcome [5],Potency [6] [µM],Potency [7],Potency [8],Potency [9],Potency [10],Potency [11],Potency [12],Potency [13] [µM],outcome [14],Potency [15],Potency [16],Potency [17],activation [18] [%],Potency [18],Potency [19]
O=C(NO)c1cccc(C(=O)NCCc2ccccc2)c1,inactive,,,,,,,,,,,,,,,,,,,
COc1ccc(Oc2ncc3nc(-c4cccc(C#N)c4)c(=O)n(CCC#N)c3n2)cc1,,> 11.4,-20.3,14.2,inactive,> 46,inactive,inactive,inactive,inactive,,,,,,,,,,
COc1cccc(Cn2c(=O)c(CCc3ccccc3)nc3cnc(N(C)C)nc32)c1,,> 11.4,-2.39,6.19,inactive,> 46,inactive,inactive,inactive,inactive,15.8 µM (active),0.794 µM (active),,,,,,,,
CN(C)c1ncc2nc(CCc3ccccc3)c(=O)n(CCC#N)c2n1,,> 11.4,-11,-3.25,inactive,> 46,,inactive,inactive,inactive,2 µM (active),,> 9.22,inactive,2.51 µM (active),inactive,,,,
N#Cc1cccc(-c2nc(NCCN3CCOCC3)c3ccccc3n2)c1,,> 11.4,-13,,inactive,> 46,inactive,11.2 µM (active),6.31 µM (active),7.94 µM (active),1 µM (active),,> 46,inactive,7.94 µM (active),inactive,inactive,-16.9,,
O=c1ccn2c(n1)O[C@H]1[C@H](O)[C@@H](CO)O[C@H]12,inactive,,,,,,,,,,,,,,,,,,,
COc1ccc(Oc2ncc3nc(-c4ccc(F)cc4)c(=O)n(CCC#N)c3n2)cc1,,> 11.4,-16.1,1.8,inactive,> 46,inactive,inactive,inactive,inactive,,,> 9.22,,,,inactive,,,
COCCn1c(=O)c(-c2cc(F)cc(F)c2)nc2cnc(N3CCN(C)CC3)nc21,,> 11.4,19.3,,,> 46,inactive,inactive,inactive,inactive,15.8 µM (active),,> 9.22,,,,inactive,,3.16 µM (active),
FC(F)(F)c1ccccc1-c1nc(NCc2cccnc2)c2ccccc2n1,,> 11.4,5.72,3.45,inactive,> 46,inactive,inactive,inactive,inactive,2 µM (active),3.98 µM (active),,,,12.6 µM (active),,,,2 µM (active)
COCCn1c(=O)c(-c2cccc(C#N)c2)nc2cnc(Oc3cccc(Cl)c3)nc21,,> 11.4,-5.9,-4.85,inactive,> 46,inactive,inactive,inactive,inactive,,,> 9.22,,,inactive,inactive,,,
O=c1c(CCc2ccccc2)nc2cnc(N3CCOCC3)nc2n1-c1ccccc1,,> 11.4,1.07,1.96,inactive,> 46,inactive,inactive,inactive,inactive,,,> 9.22,,,inactive,,-5.71,,
COc1cccc(-c2ccc3ncnc(Nc4ccccc4)c3c2)c1,,> 11.4,,,inactive,> 46,inactive,2 µM (active),2.82 µM (active),0.282 µM (active),1 µM (active),0.501 µM (active),,inactive,,inactive,,,,
CN1CCN(c2ncnc3ccc(-c4ccccc4C(F)(F)F)cc23)CC1,,> 11.4,,-19.6,inactive,> 46,inactive,inactive,inactive,inactive,,,> 46,,,,inactive,,,
